Test results as given in PubChem BioAssay AID1347165 (National Center for Advancing Translational Sciences (NCATS), 2019).
About 5,700 (2.6%) of roughly 220,000 compounds were called active. About 18% were inconclusive and are not listed. Calls come from the whole dose curve; as a rule, active = well fitted inhibition curve with a large enough effect; inconclusive = small, poorly fitted or top-dose-only effect; inactive = no such curve, though single readings can be large or run the other way. Shown is part of a subset that was picked to be rich in actives.

What follows are molecules tested against Lysine-specific demethylase 5B (Homo sapiens) (UniProt Q9UGL1) (assay: Primary screen for KDM5B Histone Demethylases FDH-coupled qHTS). Conditions: FDH-coupled NADH fluorescence (FDH is formaldehyde dehydrogenase); series mostly up to 57.7 µM.
Sequence of Lysine-specific demethylase 5B (Homo sapiens) (Q9UGL1 whole entry, looked up): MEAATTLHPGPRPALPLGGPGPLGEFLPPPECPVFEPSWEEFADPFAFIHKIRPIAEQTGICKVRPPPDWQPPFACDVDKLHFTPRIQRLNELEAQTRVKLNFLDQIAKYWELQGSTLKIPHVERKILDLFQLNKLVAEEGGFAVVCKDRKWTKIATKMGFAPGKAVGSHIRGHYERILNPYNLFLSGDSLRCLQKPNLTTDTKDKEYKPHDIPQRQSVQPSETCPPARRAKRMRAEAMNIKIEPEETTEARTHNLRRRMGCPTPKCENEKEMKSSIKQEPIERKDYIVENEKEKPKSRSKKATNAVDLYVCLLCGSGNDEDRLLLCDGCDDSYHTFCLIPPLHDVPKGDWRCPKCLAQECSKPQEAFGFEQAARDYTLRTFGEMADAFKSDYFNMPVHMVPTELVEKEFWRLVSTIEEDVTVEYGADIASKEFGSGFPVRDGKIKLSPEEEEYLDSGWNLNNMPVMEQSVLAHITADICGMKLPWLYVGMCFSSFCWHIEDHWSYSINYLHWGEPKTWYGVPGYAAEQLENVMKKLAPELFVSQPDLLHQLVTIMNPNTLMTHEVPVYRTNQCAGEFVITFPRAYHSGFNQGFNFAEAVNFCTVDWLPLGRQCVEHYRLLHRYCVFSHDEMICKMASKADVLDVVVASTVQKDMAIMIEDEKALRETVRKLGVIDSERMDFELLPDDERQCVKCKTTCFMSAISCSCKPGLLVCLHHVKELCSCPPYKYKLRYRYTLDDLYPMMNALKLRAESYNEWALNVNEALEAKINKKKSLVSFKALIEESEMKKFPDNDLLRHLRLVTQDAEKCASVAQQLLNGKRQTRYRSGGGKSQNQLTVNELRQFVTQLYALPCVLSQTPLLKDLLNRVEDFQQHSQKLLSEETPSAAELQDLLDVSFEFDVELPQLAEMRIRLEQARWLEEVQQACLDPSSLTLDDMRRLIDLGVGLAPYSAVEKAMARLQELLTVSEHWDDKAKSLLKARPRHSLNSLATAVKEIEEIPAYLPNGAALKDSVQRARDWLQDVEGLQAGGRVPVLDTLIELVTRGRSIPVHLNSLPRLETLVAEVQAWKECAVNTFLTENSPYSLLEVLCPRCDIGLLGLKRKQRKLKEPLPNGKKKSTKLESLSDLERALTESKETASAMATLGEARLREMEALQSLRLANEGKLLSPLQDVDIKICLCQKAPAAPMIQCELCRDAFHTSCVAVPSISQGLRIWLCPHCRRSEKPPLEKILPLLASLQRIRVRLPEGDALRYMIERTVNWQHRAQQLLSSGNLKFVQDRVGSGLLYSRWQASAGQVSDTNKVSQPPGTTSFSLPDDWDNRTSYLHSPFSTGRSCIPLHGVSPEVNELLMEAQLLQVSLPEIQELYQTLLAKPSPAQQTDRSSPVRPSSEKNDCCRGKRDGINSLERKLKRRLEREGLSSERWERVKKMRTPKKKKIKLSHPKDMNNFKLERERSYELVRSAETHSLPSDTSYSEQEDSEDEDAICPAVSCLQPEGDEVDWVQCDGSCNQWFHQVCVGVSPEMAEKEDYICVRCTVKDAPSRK
Outline: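 Coupled FDH/NAD⁺ fluorescence readout. KDM5BΔAP 200 nM final; compound titration, 10 min RT preincubation; substrate mix 12.5 µM H3K4me3, 25 µM 2-OG, 50 µM Fe(II), 100 µM ascorbate, 0.25 mM NAD⁺, 0.25 U/mL FDH; ΔRFU over 30 min.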
Note: nearly all actives have a fitted effect of over 70% in size.
Potency is the fitted concentration of half-maximal effect.

Potency, active:
Cc1ccccc1CNC(=O)CN1C(=O)C2(CCNCC2)Nc2ccccc21 14.1 µM
COc1ccc(CNC(=O)c2cc3c(s2)CN(C2CC2)C3)cc1OC 11.2 µM
O=C(Cc1ccc(Cl)cc1)NCc1nnc2ccc(-c3ccc(F)cc3)nn12 25.1 µM
CC(O)CNC(=O)c1ccc(-c2ncc3cnc(C4=CCOCC4)cn23)cc1 (stereo unspecified) 35.5 µM
Cc1ccc2c(C(=O)N3CCCC(C#N)C3)cc(-c3cnn(C(C)C)c3)nc2c1 (stereo unspecified) 28.2 µM
c1ccc([C@@H]2CNC[C@H]2COCC2CC2)nc1 15.8 µM
CN(C)C[C@@H]1CN(c2ncccn2)C[C@H]1NC(=O)Cc1ccccc1Cl 22.4 µM
Cc1cccnc1C(=O)N[C@@H]1CN(c2ncccn2)C[C@H]1CO 20 µM
CC(C)Cn1cncc1CNC(=O)c1ccc2nc(-c3ccc(F)cc3)cn2c1 25.1 µM
Cn1cccc1CN1CCn2c(nn(-c3cccc(Cl)c3)c2=O)C1 63.1 µM
COc1ccc2cc(-c3[nH]ncc3CN3CCN(c4cccc(C)n4)CC3)ccc2c1 28.2 µM
CCn1cnnc1CC1CCN(C(=O)c2cc(-c3ccc(F)cc3)nc3ccccc23)CC1 22.4 µM
CCOc1ccc(-c2cc3c(=O)n(CCNC(=O)c4ccc(OC)cc4C)ccn3n2)cc1 28.2 µM
O=C(NC1CCN(c2nc3ncccc3o2)CC1)c1ccc(Cl)nc1 25.1 µM
O=C1Nc2cnccc2C2(CCN(C(=O)c3ccccc3F)C2)O1 (stereo unspecified) 31.6 µM
COc1cccc(-c2cn3c(n2)NCCC3)c1 25.1 µM
CN1C[C@@H](NC(=O)c2ccc(C(C)(C)C)cc2)C[C@H]1c1nc(-c2ccc3ccccc3c2)no1 25.1 µM
O=C(NCc1ccnc2[nH]ccc12)c1ccc(F)cc1 35.5 µM
COc1cccc(-c2ccnc3nc(Cc4cc(F)cc(F)c4)nn23)c1 25.1 µM

Potency, inactive:
CCC(C(=O)NCCn1ccn2nc(-c3ccc(F)cc3)cc2c1=O)c1ccccc1 (stereo unspecified)
O=C(NCc1ccnc2[nH]ccc12)c1ccccn1
CCCNC(=O)N1CC(Oc2ccc(-c3nc(C)no3)cc2)C1
Cc1ccc2c(c1)-c1c(cnn1CC(=O)N(C)c1ccccc1Cl)CO2
O=c1oc2ccccc2c2nc(-c3ccccc3)c(-c3ccccc3)nc12
O=C(NCc1ccccc1)N1CCN2C(=O)NC[C@H]2C1
C[S+](=O)([O-])c1cccc(-c2ncc3c(n2)OCCN(Cc2ccc(F)cc2F)C3=O)c1
COC(=O)CNC(=O)CNC(=O)c1nn(-c2ccc(OC)cc2)c(=O)c2ccccc12
COc1ccc(CNC(=O)CN(Cc2ccccc2Cl)C(=O)c2csnn2)cc1
O=C(CSc1nnc2ccc(-c3ccncc3)nn12)N1CCCCC1
O=C(c1ccccc1)c1ccc(C2CC2)cc1
Fc1ccccc1CN1CCNc2cc(Nc3cccnc3)ncc2C1
CC1(C)CC(=O)C/C(=N/NC(=O)c2ccccc2Br)C1
Cc1oc2ccn(Cc3ccccc3F)c(=O)c2c1C(=O)NCCCN1CCCCC1C (stereo unspecified)
Cc1cccc(C(C(=O)N2CCN(S(=O)(=O)N(C)C)CC2)N(C)C)c1 (stereo unspecified)
Cc1cnc(C(=O)N(C)Cc2ccc(Cl)s2)cn1
Cc1cc(C)cc(-c2nnc(SCC(=O)N3CCCC(C)C3)o2)c1 (stereo unspecified)
O=C(Cc1ccccc1Cl)N1CCN(c2ncnc3nc[nH]c23)CC1
COc1ccc(-c2[nH]nc3ncc(-c4cn[nH]c4)nc23)cc1F
O=C(OCc1nc2ccccc2o1)c1ccccc1Br
O=c1oc2ccccc2c(N2CCCC2)c1NS(=O)(=O)c1cccc(F)c1
CCCc1noc(CSc2nc(-c3ccco3)nc3ccccc23)n1
Cn1c(=O)[nH]c(=O)c2c1nc(N1CCNCC1)n2CC(N)=O
CC(C)C(Nc1ccc([N+](=O)[O-])cn1)c1ccc(Cl)cc1 (stereo unspecified)
COCCn1c(C)nnc1-c1cc(-c2cccc(F)c2)ccn1
CCC(C)c1ccc(NC(=S)N2CCCC2)cc1 (stereo unspecified)
O=C(COC(=O)Cc1ccc(Cl)c(Cl)c1)NCc1ccc(F)cc1
CSc1ccc(/C=N/Nc2c(Cl)cc(Cl)cc2Cl)cc1
Cc1ccc(CNC(=O)c2nn(C)c(=O)c3ccccc23)cc1
c1csc(CNCC2CCNCC2)c1
O=S(=O)(Oc1ccccc1C(=S)N1CCOCC1)c1ccc(Cl)cc1
Cc1occc1-c1nnc(SCC(=O)c2cc(C)n(C3CC3)c2C)n1C
CCCn1c(=O)n(CC(=O)Nc2ccc(C)c(F)c2)c(=O)c2c1nc(C)n2CCOC
COc1ccc(N2CCN(C3CCCN(CC(=O)N(C)C(C)C)C3)CC2)cc1 (stereo unspecified)
CC1(c2cccnc2)N(CCOc2ccccc2)C(=O)OC12CCN(C(=O)c1cccc(Cl)c1)CC2 (stereo unspecified)
Cc1nn2c(c1-c1ccccc1Oc1ccccc1)N(C(=O)C(C)C)CCC2
COc1cccc(CNC(=O)N2CCN(Cc3ccc(Br)s3)CC2)c1
CSc1ccc(CNC23CC4CC(C)(CC(C)(C4)C2)C3)cc1
CN(C)C[C@@H]1CN(C)C[C@H]1NC(=O)c1ccnnc1
O=C(NC1CCN(c2cc(-c3ccc(Cl)cc3)[nH]n2)CC1)c1ccccc1F
Cc1[nH]c2ccccc2c1C(=O)C(C)Sc1nnc(C2CC2)o1 (stereo unspecified)
NC(Cc1ccccc1)(Cc1ccccc1)C(=O)O
C=CCOC(=O)Nc1nc2c(s1)C[C@@H]1[C@](C)(CO)[C@H](O)CC[C@@]1(C)[C@@H]2CC(=O)N(CC)CC
NC(=O)c1cccc(-c2ncc3c(n2)OCCN(CC2CC2)C3=O)c1
Cc1ccc2c(C)cc(SCC(=O)NC3CC3)nc2c1
CC(C)CCNC(=O)NC(=O)CSc1nnc(-c2ccccc2)c(-c2ccccc2)n1
CCN(C(=O)Cc1coc2ccc(C)cc12)c1ccccc1
CN(C)C(=O)c1n[nH]c2c1CN(C(=O)c1cccc(C(F)(F)F)c1)CC2
Cc1nc2c(c(NC3CC3)n1)CCN(C(=O)CCc1cccnc1)CC2
Cn1cccc1CN1CCC2(CC1)CNc1ccccc1[S+](=O)([O-])N2
O=C1CC(c2nc(-c3ccc(Oc4ccccc4)cc3)no2)CN1c1ccccc1 (stereo unspecified)
C=CCn1c(COc2cc(C)c(Cl)c(C)c2)n[nH]c1=S
CC[C@H](C)NC(=O)c1ccc2nc(-c3ccc(C)cc3)cc(OC)c2c1
Cc1nc2cc(NC(=O)c3cccc(S(=O)(=O)Nc4ccc(SC(F)F)cc4)c3)ccc2o1
CCOC(=O)C1=C(N)Oc2c(oc(CO)cc2=O)C1c1ccccc1C(F)(F)F (stereo unspecified)
CCc1ccc(N(CC)C(=O)C(=O)c2c[nH]c3ccccc23)cc1
COCCNC(=O)[C@@H]1C[C@@H](O)CN1C1CCN(C(=O)CCc2ccccc2)CC1
CC(Sc1nc(CN2CCOCC2)nc2ccccc12)C(=O)NC1CCCCCC1 (stereo unspecified)
C=CCN1CCN(C(=O)C2CCCN(C(=O)c3ccccc3)CCC(=O)NCC2)CC1 (stereo unspecified)
Cc1ccc(OCC(=O)Nc2ccc3oc(=O)ccc3c2)cc1C
O=C(Nc1ccc(Cl)cc1)C1CCN(C(=O)c2ncn3c2COC(c2ccc(F)cc2)C3)CC1 (stereo unspecified)
COc1ccc(C(=O)N[C@H](c2cnn(C)c2)C2CC(O)C2)c(F)c1F (stereo partly specified)
O=C(OCc1ccc(F)cc1)c1cnc2ccccc2n1
COc1ccc(-n2cnc3cc(C(=O)NC4CCCC4)ccc32)cc1
Oc1c(-c2ccccc2)nc2sc3c(c2c1-c1ccccc1)CCCC3
Cc1cc(C)cc(NC(=O)N(C)Cc2ccccc2)c1
Cc1noc(-c2ccccc2NC(=O)C2CC(=O)N(c3cccc(C(F)(F)F)c3)C2)n1 (stereo unspecified)
COc1cccc(CNC(=O)Cn2c(N(C)Cc3ccccc3)nc(C)cc2=O)c1OC
CN(C)C(=O)c1cccc(NCC(=O)NC(=O)NCc2ccccc2)c1
O=[N+]([O-])c1cc(C(F)(F)F)ccc1NCCc1ccncc1
CN(C)c1ncccc1CNC(=O)Cc1ccccc1F
CC(C)=CC(=O)N1C[C@@H](NC(=O)Nc2ccc(F)cc2F)C[C@H]1C(=O)N[C@H](Cc1ccccc1)C(N)=O
CC(C)(C)C(=O)NCCCC(=O)NCCc1cccs1
CC1(C)CC(NC(=O)Nc2ccc(OC(F)(F)F)cc2)CC(C)(C)N1
O=C(NCc1cccnc1)c1cnc2ccccc2n1
CN=c1scc(-c2cccs2)n1/N=C/c1cccs1
CCc1ccccc1NC(=O)c1cc(C)nc2ccccc12
CC1(C)Cc2c(sc3c2c(=O)n(CCO)c(=O)n3CCc2ccccc2)CO1
O=Cc1cc(Cl)ccc1O
Cc1nnc(CSc2nnc(Nc3cccc(C)c3C)s2)o1
NC(=O)c1ccc(OC2CCN(C(=O)CCc3ccccc3)C2)nc1 (stereo unspecified)
Cc1cc(=O)oc2cc(OCC(=O)NCC(C)(c3ccccc3)c3ccccc3)ccc12
Cc1nc(CCNS(=O)(=O)c2cccnc2)no1
Oc1ccc(/C=C(/Cl)c2ncc(-c3ccc(F)cc3)o2)cc1
O=C(Nc1ccc2oc(-c3ccc(F)cc3)nc2c1)c1ccc2c(c1)OCCO2
COCCOc1ccnc(-c2noc([C@@H]3CCCN3Cc3ccc(Cl)cc3)n2)c1
CNC(=O)c1sc(NCc2ccccc2OC)nc1C
